Inconclusive results are not listed. Active and inactive are the calls of the source. The calls were made as follows: active = hit-call score of the fitted dose curve at least 0.9, where 1 is the maximum; inconclusive = response in the unintended direction; inactive = score below 0.9.
Target: Tyrosine-protein kinase ABL1 (Homo sapiens) (UniProt P00519)
Assay: NVS_ENZ_hAbl: NovaScreen (NVS) Enzymatic Assay for human ABL proto-oncogene 1, non-receptor tyrosine kinase
Protocol: NVS_ENZ_hAbl is a biochemical, single-readout assay that uses extracted gene-proteins in a cell-free assay. Measurements were taken 1 hour after chemical dosing in a 96-well plate.NVS_ENZ_hAbl is one of one assay component(s) measured or calculated from the NVS_ENZ_hAbl assay. It is designed to make measurements of enzyme activity, a form of enzyme reporter, as detected with fluorescence intensity signals by Fluorescence and electrophoretic mobility shift technology.Data from the assay component NVS_ENZ_hAbl was analyzed into 1 assay endpoint. This assay endpoint, NVS_ENZ_hAbl, was analyzed in the positive analysis fitting direction relative to DMSO as the negative control and baseline of activity. Using a type of enzyme reporter, loss-of-signal activity can be used to understand changes in the enzymatic activity as they relate to the gene ABL1. Furthermore, this assay endpoint can be referred to as a primary readout, because this assay has produced multiple assay endpoints where this one serves a enzymatic activity function. To generalize the intended target to other relatable targets, this assay endpoint is annotated to the kinase intended target family, where the subfamily is non-receptor tyrosine kinase.
Binding assays used specific radioligands (tritiated, iodinated) with non-radioactive competitive displacement ligands in agonist or antagonist protocols (as indicated) and various reference compounds and inhibitors to titrate specific binding to receptors and transporters. Most enzyme assays (CYPs, kinases, phosphatases, proteases, HDACs) used recombinant protein and specific substrates (fluorescence mostly, some colorimetric and radioactive) and inhibitors, followed by a biochemical separation of substrate and product. All assays for the biochemical HTS were initially run in duplicate at a single concentration (10 uM for CYP450 assays and 25 uM for all others). Assay-chemical combinations meeting a pre-defined threshold (e.g., 30% inhibition and other criteria defined below) were then run in singleton concentration-response format with maximum concentration of 20 uM for CYPs and 50 uM for all others. Each assay was run with positive and negative controls, and concurrent controls on every plate. The follow-up (secondary) screen tested active chemical-pairs in concentration series, as well as a few additional assays not tested in the primary screen, some selected negative inactives, and several cases re-run in the concentration series for confirmatory purposes.

Sequence of Tyrosine-protein kinase ABL1 (Homo sapiens) (P00519 whole entry, looked up): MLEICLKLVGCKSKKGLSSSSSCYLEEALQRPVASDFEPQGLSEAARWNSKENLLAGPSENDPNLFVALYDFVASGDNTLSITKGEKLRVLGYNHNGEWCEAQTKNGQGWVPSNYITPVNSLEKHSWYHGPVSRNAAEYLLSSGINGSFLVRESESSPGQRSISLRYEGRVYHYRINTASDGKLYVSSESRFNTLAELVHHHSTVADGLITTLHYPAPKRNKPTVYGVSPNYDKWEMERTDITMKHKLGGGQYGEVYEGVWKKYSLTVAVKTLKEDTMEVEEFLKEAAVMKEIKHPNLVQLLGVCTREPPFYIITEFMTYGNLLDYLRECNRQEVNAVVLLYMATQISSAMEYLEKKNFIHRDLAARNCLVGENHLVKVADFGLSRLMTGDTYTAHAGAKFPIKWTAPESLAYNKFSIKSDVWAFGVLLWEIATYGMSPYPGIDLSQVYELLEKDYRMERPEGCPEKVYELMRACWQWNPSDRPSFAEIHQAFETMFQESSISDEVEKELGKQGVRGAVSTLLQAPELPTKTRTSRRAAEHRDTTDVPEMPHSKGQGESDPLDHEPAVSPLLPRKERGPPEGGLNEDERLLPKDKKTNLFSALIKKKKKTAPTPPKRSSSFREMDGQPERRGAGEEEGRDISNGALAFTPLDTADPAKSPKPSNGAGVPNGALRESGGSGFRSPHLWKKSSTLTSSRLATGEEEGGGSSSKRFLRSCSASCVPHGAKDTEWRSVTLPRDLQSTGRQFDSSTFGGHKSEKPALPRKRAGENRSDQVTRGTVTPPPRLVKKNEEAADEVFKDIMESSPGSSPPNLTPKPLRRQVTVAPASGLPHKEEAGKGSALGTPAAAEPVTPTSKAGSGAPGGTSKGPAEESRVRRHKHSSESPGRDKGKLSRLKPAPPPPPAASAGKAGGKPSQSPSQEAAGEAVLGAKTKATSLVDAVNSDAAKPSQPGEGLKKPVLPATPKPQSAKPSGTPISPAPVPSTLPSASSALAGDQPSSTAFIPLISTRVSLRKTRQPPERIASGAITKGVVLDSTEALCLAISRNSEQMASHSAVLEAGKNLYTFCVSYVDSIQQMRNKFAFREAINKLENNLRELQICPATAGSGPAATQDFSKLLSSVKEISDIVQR

Row | Structure (SMILES) | outcome
1 | O=S(=O)(O)C(F)(F)C(F)(F)C(F)(F)C(F)(F)C(F)(F)C(F)(F)C(F)(F)C(F)(F)F | inactive
2 | O=C(Nc1ccccc1)Nc1ccnc(Cl)c1 | inactive
3 | N#Cc1c(Cl)c(Cl)c(Cl)c(C#N)c1Cl | inactive
4 | O=C(O)C(F)(F)C(F)(F)C(F)(F)C(F)(F)C(F)(F)C(F)(F)C(F)(F)F | inactive
5 | CCCC(=NOCC)C1=C(O)CC(CC(C)SCC)CC1=O (stereo not drawn) | inactive
6 | O=C(Nc1ccccc1)Nc1cnns1 | inactive
7 | CCCCNC(=O)n1c(NC(=O)OC)nc2ccccc21 | inactive
8 | CCNc1nc(Cl)nc(NCC)n1 | inactive
